# Measurements taken from the supplement of paper PMC8728848.
# This excerpt belongs to a sample that is enriched for the strongest signals.
# B1: YghJ (Escherichia coli), E3PJ90 (protein)
# chain: MNKKFKYKKSLLAAILSATLLAGCDGGGSGSSSDTPPVDSGTGSLPEVKPDPTPNPEPTPEPTPDPEPTPEPIPDPEPTPEPEPEPVPTKTGYLTLGGSQRVTGATCNGESSDGFTFKPGEDVTCVAGNTTIATFNTQSEAARSLRAVEKVSFSLEDAQELAGSDDKKSNAVSLVTSSNSCPANTEQVCLTFSSVIESKRFDSLYKQIDLAPEEFKKLVNEEVENNAATDKAPSTHTSPVVPVTTPGTKPDLNASFVSANAEQFYQYQPTEIILSEGRLVDSQGYGVAGVNYYTNSGRGVTGENGEFSFSWGEAISFGIDTFELGSVRGNKSTIALTELGDEVRGANIDQLIHRYSTTGQNNTRVVPDDVRKVFAEYPNVINEIINLSLSNGATLGEGEQVVNLPNEFIEQFNTGQAKEIDTAICAKTDGCNEARWFSLTTRNVNDGQIQGVINKLWGVDTNYKSVSKFHVFHDSTNFYGSTGNARGQAVVNISNAAFPILMARNDKNYWLAFGEKRAWDKNELAYITEAPSIVRPENVTRETASFNLPFISLGQVGDGKLMVIGNPHYNSILRCPNGYSWNGGVNKDGQCTLNSDPDDMKNFMENVLRYLSNDRWLPDAKSSMTVGTNLETVYFKKHGQVLGNSAPFAFHKDFTGITVKPMTSYGNLNPDEVPLLILNGFEYVTQWGSDPYSIPLRADTSKPKLTQQDVTDLIAYMNKGGSVLIMENVMSNLKEESASGFVRLLDAAGLSMALNKSVVNNDPQGYPDRVRQRRSTPIWVYERYPAVDGKPPYTIDDTTKEVIWKYQQENKPDDKPKLEVASWQEEVEGKQVTQFAFIDEADHKTPESLAAAKQRILDAFPGLEVCKDSDYHYEVNCLEYRPGTDVPVTGGMYVPQYTQLDLSADTAKAMLQAADLGTNIQRLYQHELYFRTNGRQGERLNSVDLERLYQNMSVWLWNETKYRYEEGKEDELGFKTFTEFLNCYTNNAYVGTQCSAELKKSLIDNKMIYGEESSKAGMMNPSYPLNYMEKPLTRLMLGRSWWDLNIKVDVEKYPGVVNTNGETVTQNINLYSAPTKWFAGNMQSTGLWAPAQQEVSIESKSTVPVTVTVALADDLTGREKHEVSLNRPPRVTKTYDLKANDKVTFKVPYGGLIYIKGDSKEVQSADFTFTGVVKAPFYKDGKWQHDLNSPAPLGELESASFVYTTPKKNLNASNYTGGLEQFANDLDTFASSMNDFYGRDSEDGKHRMFTYKNLPGHKHRFANDVQISIGDAHSGYPVMNSSFSPNSTTLPTTPLNDWLIWHEVGHNAAETPLTVPGATEVANNVLALYMQDRYLGKMNRVADDITVAPEYLEESNGQAWARGGAGDRLLMYAQLKEWAEKNFDIKKWYPDGTPLPEFYSEREGMKGWNLFQLMHRKARGDEVSNDKFGGKNYCAESNGNAADTLMLCASWVAQTDLSEFFKKWNPGANAYQLPGASEMSFEGGVSQSAYNTLASLDLPKPEQGPETINQVTEHKMSAE
# Columns and labels:
# Test in all cases: glycan array binding signal (z-score within array); higher = stronger binding
# Conditions in all cases: glycan notation: IUPAC condensed, linker removed
# Gal6S(b1-3)GlcNAc = biological target: Gal6S(b1-3)GlcNAc
# How it was run: (§1)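 Glycan array data were curated from 3228 arrays in the Consortium for Functional Glycomics database and kept only where the protein sequence was available. Glycan names were converted to IUPAC-condensed notation, and columns mapping to the same glycan were averaged. The binding signal is a within-array Z-score, averaged across arrays of the same protein sequence at different concentrations or buffers and across linkers. Negative Z-scores can be read as non-binding.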
# Gal6S(b1-3)GlcNAc6S = biological target: Gal6S(b1-3)GlcNAc6S
# How it was run: as §1
# GalNAc(b1-4)GlcNAc = biological target: GalNAc(b1-4)GlcNAc
# How it was run: as §1
# GalNAc(b1-4)GlcNAc6S = biological target: GalNAc(b1-4)GlcNAc6S
# How it was run: as §1
# [1] = biological target: GlcNAc(b1-2)Man(a1-3)[GlcNAc(b1-2)Man(a1-6)]Man(b1-4)GlcNAc(b1-4)GlcNAc
# How it was run: as §1
# [2] = biological target: GlcNAc(b1-2)[GlcNAc(b1-4)]Man(a1-3)[GlcNAc(b1-4)][GlcNAc(b1-2)[GlcNAc(b1-6)]Man(a1-6)]Man(b1-4)GlcNAc(b1-4)GlcNAc
# How it was run: as §1
# GlcNAc(b1-3)Fuc = biological target: GlcNAc(b1-3)Fuc
# How it was run: as §1
# [3] = biological target: GlcNAc(b1-3)Gal(b1-4)GlcNAc(b1-3)Gal(b1-4)GlcNAc(b1-3)Gal(b1-4)GlcNAc(b1-3)Gal(b1-4)GlcNAc(b1-2)Man(a1-3)[GlcNAc(b1-3)Gal(b1-4)GlcNAc(b1-3)Gal(b1-4)GlcNAc(b1-3)Gal(b1-4)GlcNAc(b1-3)Gal(b1-4)GlcNAc(b1-2)Man(a1-6)]Man(b1-4)GlcNAc(b1-4)GlcNAc
# How it was run: as §1
# [4] = biological target: GlcNAc(b1-3)Gal(b1-4)GlcNAc(b1-3)[GlcNAc(b1-3)Gal(b1-4)GlcNAc(b1-3)]GalNAc
# How it was run: as §1
# [5] = biological target: GlcNAc(b1-3)Gal(b1-4)GlcNAc(b1-6)[GlcNAc(b1-3)]Gal(b1-4)GlcNAc
# How it was run: as §1
# GlcNAc(b1-6)GalNAc = biological target: GlcNAc(b1-6)GalNAc
# How it was run: as §1
# [6] = biological target: Kdn(a2-3)Gal(b1-4)[Fuc(a1-3)]GlcNAc
# How it was run: as §1
# [7] = biological target: Man(a1-3)[Man(a1-6)]Man(a1-6)[Man(a1-3)]Man
# How it was run: as §1
# [8] = biological target: Neu5Ac(a2-3)Gal(b1-3)GlcNAc(b1-3)GalNAc
# How it was run: as §1
# [9] = biological target: Neu5Ac(a2-3)Gal(b1-3)GlcNAc6S
# How it was run: as §1
# [10] = biological target: Neu5Ac(a2-3)Gal(b1-4)GlcNAc(b1-3)Gal(b1-3)GlcNAc
# How it was run: as §1
# [11] = biological target: Neu5Ac(a2-3)Gal(b1-4)GlcNAc(b1-3)Gal(b1-4)GlcNAc(b1-3)Gal(b1-4)GlcNAc(b1-2)Man(a1-3)[Neu5Ac(a2-3)Gal(b1-4)GlcNAc(b1-3)Gal(b1-4)GlcNAc(b1-3)Gal(b1-4)GlcNAc(b1-2)Man(a1-6)]GalNAc
# How it was run: as §1
# [12] = biological target: Neu5Ac(a2-3)Gal(b1-4)[Fuc(a1-3)]GlcNAc(b1-3)Gal
# How it was run: as §1
# [13] = biological target: Neu5Ac(a2-6)Gal(b1-4)GlcNAc(b1-2)Man(a1-3)Man(b1-4)GlcNAc(b1-4)GlcNAc
# How it was run: as §1
# [14] = biological target: Neu5Ac(a2-6)Gal(b1-4)GlcNAc(b1-6)[Gal(b1-3)]GalNAc
# How it was run: as §1
# [15] = biological target: Neu5Ac(a2-8)Neu5Ac(a2-3)Gal(b1-4)GlcNAc
# How it was run: as §1
# [16] = biological target: Neu5Ac(a2-8)Neu5Ac(a2-3)[Gal(b1-3)GalNAc(b1-4)]Gal(b1-4)Glc
# How it was run: as §1
# [17] = biological target: Neu5Ac(a2-8)Neu5Gc(a2-3)Gal(b1-4)GlcNAc
# How it was run: as §1
# [18] = biological target: Neu5Gc(a2-6)Gal(b1-4)GlcNAc
# How it was run: as §1
# [19] = biological target: Neu5Gc(b2-6)Gal(b1-4)GlcNAc
# How it was run: as §1
binder,measurement,setting,value
B1,glycan array binding signal (z-score),Gal6S(b1-3)GlcNAc,0.437
same,glycan array binding signal (z-score),Gal6S(b1-3)GlcNAc6S,2.04
same,glycan array binding signal (z-score),GalNAc(b1-4)GlcNAc,1.36
same,glycan array binding signal (z-score),GalNAc(b1-4)GlcNAc6S,0.943
same,glycan array binding signal (z-score),[1],0.16
same,glycan array binding signal (z-score),[2],-0.048
same,glycan array binding signal (z-score),GlcNAc(b1-3)Fuc,-0.862
same,glycan array binding signal (z-score),[3],4.26
same,glycan array binding signal (z-score),[4],2.97
same,glycan array binding signal (z-score),[5],-1.26
same,glycan array binding signal (z-score),GlcNAc(b1-6)GalNAc,-1.05
same,glycan array binding signal (z-score),[6],-0.222
same,glycan array binding signal (z-score),[7],-1.22
same,glycan array binding signal (z-score),[8],-0.159
same,glycan array binding signal (z-score),[9],-0.847
same,glycan array binding signal (z-score),[10],0.515
same,glycan array binding signal (z-score),[11],2.64
same,glycan array binding signal (z-score),[12],-1.23
same,glycan array binding signal (z-score),[13],-1
same,glycan array binding signal (z-score),[14],-1.4
same,glycan array binding signal (z-score),[15],5.47
same,glycan array binding signal (z-score),[16],0.298
same,glycan array binding signal (z-score),[17],-0.939
same,glycan array binding signal (z-score),[18],-0.154
same,glycan array binding signal (z-score),[19],3.37
